Results published in PubChem BioAssay AID1159580 (chemical genetic matrix, 2015).
The whole screen tested about 5,500 compounds, of which about 2,000 (36%) were called active. About 18% were inconclusive and are not listed. Cut-off read from the data, not from the text of the source: active = normalized growth mostly below about 0.91 (no sharp cut-off); inconclusive = no clear call, values can overlap the other calls; inactive = mostly above about 0.92. The list shows a part of the results.

Assay: chemical genetic growth profiling, strain panel (AID 1159580);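 note: tested at 20 µM; growth read once vehicle control cultures reached saturation at 30 °C; 1 = growth at the plate median or of vehicle wells; lower values mean less growth of the strain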
Conditions: growth OD

Measured: normalized growth

OC1=Cc2c(O)cc(O)cc2OC1(O)c1ccc(O)c(O)c1 (stereo not drawn)
inactive: S. cerevisiae deletion strains, locus YBR021W, strain FUR4, stronger effect = lower value 1.06 | S. cerevisiae deletion strains, locus YBR229C, strain ROT2, stronger effect = lower value 1 | S. cerevisiae deletion strains, locus YCL029C, strain bik1, stronger effect = lower value 0.997 | S. cerevisiae deletion strains, locus YDL035C, strain GPR1, stronger effect = lower value 1.02 | S. cerevisiae deletion strains, locus YDL074C, strain BRE1, stronger effect = lower value 0.962 | S. cerevisiae deletion strains, locus YDL101C, strain DUN1, stronger effect = lower value 0.99 | S. cerevisiae deletion strains, locus YDL134C, strain PPH21, stronger effect = lower value 0.975 | S. cerevisiae deletion strains, locus YDL185W, strain tfp1, stronger effect = lower value 0.96 | S. cerevisiae deletion strains, locus YDL192W, strain arf1, stronger effect = lower value 1 | S. cerevisiae deletion strains, locus YDR101C, strain arx1, stronger effect = lower value 1.03 | S. cerevisiae deletion strains, locus YDR162C, strain NBP2, stronger effect = lower value 0.956 | S. cerevisiae deletion strains, locus YDR318W, strain mcm21, stronger effect = lower value 1 | S. cerevisiae deletion strains, locus YDR388W, stronger effect = lower value 0.994 | S. cerevisiae deletion strains, locus YDR502C, strain sam2, stronger effect = lower value 1.01 | S. cerevisiae deletion strains, locus YER110C, stronger effect = lower value 0.993 | S. cerevisiae deletion strains, locus YER155C, strain BEM2, stronger effect = lower value 1.02 | S. cerevisiae deletion strains, locus YER167W, strain BCK2, stronger effect = lower value 1.01 | S. cerevisiae deletion strains, locus YGL078C, strain dbp3, stronger effect = lower value 0.972 | S. cerevisiae deletion strains, locus YGL086W, strain mad1, stronger effect = lower value 0.997 | S. cerevisiae deletion strains, locus YGL248W, strain PDE1, stronger effect = lower value 0.979 | S. cerevisiae deletion strains, locus YGR078C, strain PAC10, stronger effect = lower value 0.962 | S. cerevisiae deletion strains, locus YGR135W, strain pre9, stronger effect = lower value 0.972 | S. cerevisiae deletion strains, locus YGR252W, strain gcn5, stronger effect = lower value 1.1 | S. cerevisiae deletion strains, locus YHR030C, strain SLT2, stronger effect = lower value 0.984 | S. cerevisiae deletion strains, locus YHR079C, strain IRE1 (second series), stronger effect = lower value 0.995 | S. cerevisiae deletion strains, locus YHR094C, strain hxt1, stronger effect = lower value 0.995 | S. cerevisiae deletion strains, locus YHR129C, strain ARP1, stronger effect = lower value 0.985 | S. cerevisiae deletion strains, locus YHR200W, strain rpn10, stronger effect = lower value 0.997 | S. cerevisiae deletion strains, locus YIL066C, strain RNR3, stronger effect = lower value 0.991 | S. cerevisiae deletion strains, locus YIL073C, strain SPO22, stronger effect = lower value 0.972 | S. cerevisiae deletion strains, locus YIL125W, strain kgd1, stronger effect = lower value 0.989 | S. cerevisiae deletion strains, locus YIR030C, strain dcg1, stronger effect = lower value 0.989 | S. cerevisiae deletion strains, locus YJL095W, strain BCK1, stronger effect = lower value 0.965 | S. cerevisiae deletion strains, locus YJL134W, strain LCB3, stronger effect = lower value 0.997 | S. cerevisiae deletion strains, locus YJL168C, strain set2, stronger effect = lower value 0.991 | S. cerevisiae deletion strains, locus YJL187C, strain SWE1 (second series), stronger effect = lower value 0.966 | S. cerevisiae deletion strains, locus YKL009W, strain mrt4, stronger effect = lower value 0.997 | S. cerevisiae deletion strains, locus YKL068W, stronger effect = lower value 0.981 | S. cerevisiae deletion strains, locus YKL085W, strain MDH1 (second series), stronger effect = lower value 0.986 | S. cerevisiae deletion strains, locus YKL085W, strain MDH1, stronger effect = lower value 0.986 | S. cerevisiae deletion strains, locus YKL190W, strain CNB1, stronger effect = lower value 0.992 | S. cerevisiae deletion strains, locus YKR001C, strain vps1, stronger effect = lower value 1 | S. cerevisiae deletion strains, locus YLR039C, strain RIC1, stronger effect = lower value 1 | S. cerevisiae deletion strains, locus YLR058C, strain SHM2, stronger effect = lower value 0.984 | S. cerevisiae deletion strains, locus YLR102C, strain apc9, stronger effect = lower value 0.993 | S. cerevisiae deletion strains, locus YLR268W, strain sec22, stronger effect = lower value 1.02 | S. cerevisiae deletion strains, locus YLR342W, strain FKS1 (second series), stronger effect = lower value 0.935 | S. cerevisiae deletion strains, locus YLR371W, strain rom2, stronger effect = lower value 0.975 | S. cerevisiae deletion strains, locus YLR418C, strain cdc73, stronger effect = lower value 1.02 | S. cerevisiae deletion strains, locus YML016C, strain PPZ1, stronger effect = lower value 0.972 | S. cerevisiae deletion strains, locus YML032C, strain rad52, stronger effect = lower value 1.02 | S. cerevisiae deletion strains, locus YML124C, strain tub3, stronger effect = lower value 1 | S. cerevisiae deletion strains, locus YMR078C, strain ctf18, stronger effect = lower value 0.99 | S. cerevisiae deletion strains, locus YMR223W, strain ubp8, stronger effect = lower value 0.987 | S. cerevisiae deletion strains, locus YMR307W, strain GAS1, stronger effect = lower value 0.971 | S. cerevisiae deletion strains, locus YNL067W, strain RPL9B, stronger effect = lower value 0.967 | S. cerevisiae deletion strains, locus YNL153C, strain GIM3, stronger effect = lower value 0.964 | S. cerevisiae deletion strains, locus YNL233W, strain BNI4, stronger effect = lower value 0.998 | S. cerevisiae deletion strains, locus YNL250W, strain rad50, stronger effect = lower value 0.97 | S. cerevisiae deletion strains, locus YNL271C, strain bni1, stronger effect = lower value 0.978 | S. cerevisiae deletion strains, locus YNL298W, strain CLA4, stronger effect = lower value 0.986 | S. cerevisiae deletion strains, locus YNL307C, strain MCK1, stronger effect = lower value 0.999 | S. cerevisiae deletion strains, locus YNR052C, strain pop2, stronger effect = lower value 0.981 | S. cerevisiae deletion strains, locus YOL006C, strain TOP1, stronger effect = lower value 0.945 | S. cerevisiae deletion strains, locus YOL012C, strain htz1 0.48 | S. cerevisiae deletion strains, locus YOL147C, strain pex11, stronger effect = lower value 1.01 | S. cerevisiae deletion strains, locus YOR061W, strain CKA2, stronger effect = lower value 0.987 | S. cerevisiae deletion strains, locus YOR069W, strain VPS5, stronger effect = lower value 0.988 | S. cerevisiae deletion strains, locus YOR136W, strain idh2, stronger effect = lower value 1 | S. cerevisiae deletion strains, locus YOR144C, strain elg1, stronger effect = lower value 0.996 | S. cerevisiae deletion strains, locus YOR184W, strain ser1, stronger effect = lower value 1.05 | S. cerevisiae deletion strains, locus YOR316C, strain cot1, stronger effect = lower value 0.984 | S. cerevisiae deletion strains, locus YPR119W, strain clb2, stronger effect = lower value 0.995 | S. cerevisiae deletion strains, locus YPR141C, strain kar3, stronger effect = lower value 0.974 | S. cerevisiae deletion strains, locus YPR163C, strain tif3, stronger effect = lower value 0.999 | S. cerevisiae deletion strains, locus YPR167C, strain met16, stronger effect = lower value 0.999 | S. cerevisiae deletion strains, strain wtn01, stronger effect = lower value 1.01 | S. cerevisiae strains, strain wild type, stronger effect = lower value 0.998
